37 compounds from PubChem BioAssay (EPA / NIEHS) can be followed below.

Results filed as inconclusive are left out. Activity calls are given as the source filed them. Rule for the calls: active = hit-call score of the fitted dose curve at least 0.9, where 1 is the maximum; inactive = score below 0.9.

Read-out in this assay: Cytochrome P450 2C9 (Homo sapiens) (UniProt P11712)
In words: CLD_CYP2C9_48hr: CellzDirect (CLD) Gene Expression Assay for xenobiotic metabolism (CYP2C9) at 48 hours (AID 2283701). The procedure: CLD_48hr is a cell-based, multiplexed-readout assay that uses hepatocyte, a human liver primary cell, with measurements taken at 48 hours after chemical dosing in a 96-well plate.CLD_CYP2C9_48hr is one of 16 assay component(s) measured or calculated from the CLD_48hr assay. It is designed to make measurements of mRNA induction, a form of inducible reporter, as detected with chemiluminescence signals by Quantitative Nuclease Protection Assay (qNPA) technology.Data from the assay component CLD_CYP2C9_48hr was analyzed at the endpoint, CLD_CYP2C9_48hr, in the positive analysis fitting direction relative to DMSO as the negative control and baseline of activity. Using a type of inducible reporter, gain-of-signal activity can be used to understand changes in the reporter gene as they relate to the gene CYP2C9. Furthermore, this assay endpoint can be referred to as a primary readout. To generalize the intended target to other relatable targets, this assay endpoint is annotated to the cyp intended target family, where subfamily is xenobiotic metabolism.
Human hepatocyte cultures were treated daily for two consecutive days with fresh dosing solutions containing appropriate concentrations of the 320 ToxCast chemicals (chemical identities were blinded to CellzDirect and other ToxCast collaborators), vehicle control (0.2% DMSO), and positive control inducers as summarized in Table 1. Due to the large number of treatment groups and chemicals examined, the ToxCast chemicals were divided into two groups (spanning two independent cultures of hepatocytes from separate donor preparations (Hu778: ToxCast plates 1 and 2; Hu776: ToxCast plates 3 and 4). Each preparation of human hepatocyte cultures was treated with respective vehicle control, medium only control, set of six positive controls/reference chemicals for the five hepatic receptor pathways, and a subset of eight of the ToxCast chemicals (indoxacarb, pyrithiobac-sodium, norflurazon, cyhalofop-butyl, methomyl, thiram, acetochlor, and propiconazole). These replicate data, coupled with internal replicates designed within the blinded ToxCast chemical library, provided additional data to evaluate interindividual differences between hepatocyte preparations and their potential impact on chemical profiles.Cell morphology and integrity were evaluated using phase-contrast microscopy as an indicator of hepatocyte cell health (Tyson & Green, 1987). Cultures for each treatment group (i.e., media, vehicle [0.2% DMSO], positive control inducers [multiple concentrations], and the ToxCast chemicals [multiple concentrations]) were observed and cell morphology was assessed relative to vehicle control cultures at each harvest time point (0, 6, 24, or 48 h). […] Images were evaluated at the conclusion of the study to assess changes in cell integrity and account for the effects of chemical exposure on uncharacteristic changes in concentration-dependent gene expression profiles. The results from these determinations of apparent cytotoxicity were annotated (yes/no) alongside the corresponding qNPA data for reference.At the conclusion of each treatment period, hepatocyte cultures (96-well) were washed with 1 volume of HBSS, lysed by addition of 25 ul ArrayPlate lysis buffer (HTG, Tucson, AZ), and 70 ul/well of Denaturation Oil, denatured by incubation at 95C for 10 min, and frozen at approximately -70C until analysis by nuclease protection assay (qNPA) (Roberts et al., 2007). For qNPA analysis, cell lysates were thawed at 50C for approximately 30 min, qNPA probes were added, and samples were incubated at 95C for 10 min to begin the detection process by denaturing the target RNA, dissociating the duplexes and secondary structure hybridization. At the conclusion of the hybridization period, S1 nuclease reagent was added to each sample to digest all nonprotected nucleotides at 50C for 60-90 min. […]
Consider `C#CCC1=C(C)C(OC(=O)C2C(C=C(C)C)C2(C)C)CC1=O` (configuration not stated), for which the compound was classed as inactive.

Regarding `CCCCOC(=O)[C@@H](C)Oc1ccc(Oc2ccc(C#N)cc2F)cc1`, the call was inactive.

Consider `CC(C)=CC1C(C(=O)OCN2C(=O)C3=C(CCCC3)C2=O)C1(C)C` (configuration not stated), for which the outcome was inactive.

For `CC(C)[C@H](C(=O)O[C@H](C#N)c1cccc(Oc2ccccc2)c1)c1ccc(Cl)cc1`, the result was inactive.

With `CCOP(=O)(SC(C)CC)N1CCSC1=O` (configuration not stated), the result was inactive.

On to `CCc1cccc(C)c1N(C(=O)CCl)C(C)COC` (configuration not stated), for which the result was inactive.

Take `CCOP(=S)(OCC)Oc1ccc2c(C)c(Cl)c(=O)oc2c1`: the compound was classed as inactive.

`CCC(=NOC/C=C/Cl)C1=C(O)CC(C2CCOCC2)CC1=O` (configuration not stated): the compound was called inactive.

In the case of `CCOP(=O)(OCC)Oc1cc(C)nc(C(C)C)n1`, the call was inactive.

Turning to `CCc1cccc(CC)c1N(COC)C(=O)CCl`, the compound was called inactive.

With `CN(C)C(=O)Nc1cccc(C(F)(F)F)c1`, the outcome was inactive.

For the compound `COP(=O)(OC)SCn1c(=O)oc2cc(Cl)cnc21`, the result was inactive.

Turning to `Cc1ccn2nc(S(=O)(=O)Nc3c(F)cccc3F)nc2n1`, the compound was called inactive.

Regarding `CCOC(=O)COc1cc(-c2nn(C)c(OC(F)F)c2Cl)c(F)cc1Cl`, the compound was classed as inactive.

Consider `C#CC(C)(C)NC(=O)c1cc(Cl)cc(Cl)c1`, for which the call was inactive.

For the compound `CC(C)N(C(=O)SCC(Cl)=C(Cl)Cl)C(C)C`, the outcome was inactive.

With `CN1COCN(Cc2cnc(Cl)s2)C1=N[N+](=O)[O-]`, the outcome was inactive.

As for `O=c1ccc(=O)[nH][nH]1`, the compound was called inactive.

`CNC(=O)ON=C(SC)C(=O)N(C)C`: the call was inactive.

As for `Cc1cc(C2CC2)nc(Nc2ccccc2)n1`, the result was inactive.

For `CSc1nnc(C(C)(C)C)c(=O)n1N`, the result was inactive.

Turning to `CC(COc1ccc(Oc2ccccc2)cc1)Oc1ccccn1` (configuration not stated), the compound was called inactive.

As to `CON=C(C(=O)OC)c1ccccc1CON=C(C)c1cccc(C(F)(F)F)c1`, the result was inactive.

For the compound `CCOP(=S)(OCC)OC(Cl)C(Cl)(Cl)Cl` (configuration not stated), the result was inactive.

Regarding `CCCSP(=O)(OCC)Oc1ccc(Br)cc1Cl` (configuration not stated), the outcome was inactive.

For `CCOP(=S)(Oc1cnc(C(C)(C)C)nc1)OC(C)C` (configuration not stated), the compound was called inactive.

For `CCOP(=O)(NC(C)C)Oc1ccc(SC)c(C)c1` (configuration not stated), the compound was called inactive.

In the case of `CCCSP(=O)(OCC)SCCC`, the result was inactive.

Turning to `CC(=NC#N)N(C)Cc1ccc(Cl)nc1`, the outcome was inactive.

With `COc1cccc(C(=O)NN(C(=O)c2cc(C)cc(C)c2)C(C)(C)C)c1C`, the compound was called inactive.

Turning to `COP(=O)(NC(C)=O)SC` (configuration not stated), the compound was called inactive.

As to `CNc1cnn(-c2cccc(C(F)(F)F)c2)c(=O)c1Cl`, the compound was called inactive.

Regarding `CCCCSP(=O)(SCCCC)SCCCC`, the outcome was inactive.

`COc1ccc(C(=CC(=O)N2CCOCC2)c2ccc(Cl)cc2)cc1OC`: the call was inactive.

Take `CSc1nc(NC(C)C)nc(NC(C)C)n1`: the outcome was inactive.

For the compound `COc1cc(OC)nc(Sc2cccc(Cl)c2C(=O)O)n1`, the call was inactive.

Take `CCOP(=S)(OCC)SCCSCC`: the call was inactive.
